# PubChem BioAssay
# Calls of active or inactive are those of the source.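 Rule for the calls, unless noted: active = visually confirmed hit in the image check and inhibition above 20%; inconclusive = visually confirmed hit but inhibition not above 20%; inactive = no visual hit in the image check.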
# Tests used:
# [1] = inhibitors of TNFa-induced NFkB p65 translocation, primary screen, imaging, HUVEC, MLSMR starter and 10KST1 sets (AID 438;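 active = inhibition above 20% together with a positive visual image hit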;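 note: compound added about 3h40 before a 20 min TNFalpha stimulation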;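 for inhibition: signal is the nuclear over cytoplasmic p65 intensity ratio per well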); conditions: HUVEC TNFa-induced p65 nuclear translocation; cell count: measured here: nuclei count (cytotoxicity indicator), at 2.08 µM; inhibition: at 2 µM, stronger effect = higher value, 0% TNFa-plus-vehicle, 100% no-TNFa wells
# [2] = reduction of polyQ htt aggregates in cells – imaging, exon1htt(103Q)mCFP cells, high-content imaging, primary screen (AID 483;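 active = visual image review flags a hit and inhibition of aggregation exceeds 20%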;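 note: compound exposure lasted 3 days before fixation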;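 for nuclei count: percent of the per-plate median nuclei count of sample wells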); conditions: exon1htt(103Q)mCFP cell line, aggregate imaging, at 2 µM; inhibition of aggregation: stronger effect = higher value; nuclei count: measured here: cell count, toxicity
# [3] = endothelial E-selectin expression blockers – imaging, HUVEC, immunofluorescence, MLSMR starter and 10KST1 sets, primary screen (AID 487); conditions: HUVEC TNFalpha-induced E-selectin immunofluorescence imaging, at 2 µM; inhibition: stronger effect = higher value; nuclei count: measured here: cell number, toxicity;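 for inhibition: signal is fraction of cell area covered by stained E-selectin grains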;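 for nuclei count: 100% = median nuclei count of all wells on the same plate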
# [4] = target: Voltage-gated potassium channel subunit beta-2 (Rattus norvegicus) (UniProt P62483); assay: inhibitors of rat Kvbeta2 reductase activity – biochemical, NADPH fluorescence, primary screen (AID 622;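 active = fluorescence slope higher than the sample average by over 3 SD, cut at about -0.22 in these data, passing the limit was not always enough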;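 note: slope of raw intensity against log time taken from 70 to 1610 s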); conditions: recombinant KvBeta, 4-cyanobenzaldehyde reduction, at 10 µM, stronger effect = higher value
# Chain of Voltage-gated potassium channel subunit beta-2 (Rattus norvegicus) (P62483 whole entry, looked up): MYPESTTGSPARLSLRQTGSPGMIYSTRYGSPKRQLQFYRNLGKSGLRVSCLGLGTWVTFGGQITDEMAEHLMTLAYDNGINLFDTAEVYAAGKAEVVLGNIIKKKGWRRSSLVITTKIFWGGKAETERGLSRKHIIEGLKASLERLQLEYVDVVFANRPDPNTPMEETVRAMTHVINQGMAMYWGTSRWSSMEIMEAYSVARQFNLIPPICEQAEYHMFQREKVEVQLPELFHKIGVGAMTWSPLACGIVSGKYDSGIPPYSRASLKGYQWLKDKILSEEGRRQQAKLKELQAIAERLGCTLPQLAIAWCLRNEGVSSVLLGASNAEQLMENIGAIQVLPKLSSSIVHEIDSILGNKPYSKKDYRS
# [5] = target: Voltage-gated potassium channel subunit beta-2 (Rattus norvegicus) (UniProt P62483); assay: enhancers of rat Kvbeta2 NADPH turnover – biochemical, NADPH fluorescence, primary screen (AID 623;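 active = NADPH fluorescence slope more negative than the mean of all samples by about 3 SD, 99.7% confidence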;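 note: fluorescence intensity change per second fitted from 20 to 320 s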); conditions: Recombinant KvBeta, NADPH fluorescence decrease slope, 10 min; at 10 µM; stronger effect = lower value
# [6] = target: Alpha-2C adrenergic receptor (Homo sapiens) (UniProt P18825); assay: compounds altering alpha2C-coupled GIRK flux – cell-based, HEK293 alpha2C/GIRK1/2, thallium flux, primary screen (AID 624;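 active = fluorescence slope after compound addition differing from the mean of all screened samples at 99.7% confidence, in either direction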;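 note: slope of fluorescence ratio to pre-addition baseline per second over 15 to 24 s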); conditions: thallium flux BTC fluorescence, at 10 µM, actives lie on both sides
# Chain of Alpha-2C adrenergic receptor (Homo sapiens) (P18825 whole entry, looked up): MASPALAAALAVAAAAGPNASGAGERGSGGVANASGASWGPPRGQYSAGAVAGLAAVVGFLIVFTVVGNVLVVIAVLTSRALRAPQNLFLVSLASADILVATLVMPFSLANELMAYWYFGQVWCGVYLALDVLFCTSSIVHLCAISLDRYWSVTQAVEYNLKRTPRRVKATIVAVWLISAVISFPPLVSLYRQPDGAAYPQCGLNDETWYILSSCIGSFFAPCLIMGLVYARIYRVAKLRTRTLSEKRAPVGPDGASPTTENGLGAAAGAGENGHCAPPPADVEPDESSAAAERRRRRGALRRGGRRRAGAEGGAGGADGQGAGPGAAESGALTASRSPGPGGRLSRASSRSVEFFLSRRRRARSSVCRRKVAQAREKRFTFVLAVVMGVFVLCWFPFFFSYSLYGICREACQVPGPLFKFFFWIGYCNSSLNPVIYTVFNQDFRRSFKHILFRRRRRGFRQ
# [7] = blockers of RIG-like receptor reporter activation – cell-based, Sendai virus stimulus, luciferase, 10K MLSCN set, TLR/RLR signaling modifier project, primary screen (AID 602276;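 active = inhibition at or above 50% at 10 µM; inactive = inhibition below 50%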;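 note: firefly luciferase from ISG56 promoter only with Renilla not read in this screen; 0% = Sendai virus plus DMSO and 100% = medium plus DMSO without virus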); conditions: HEK293 RL24 IRF3 luciferase reporter, at 10 µM, stronger effect = higher value
# [8] = TLR3 IRF3 reporter activation blockers – cell-based, poly I:C stimulus, luciferase, 10K MLSCN set, primary screen (AID 602277;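 active = inhibition of the reporter signal at or above 50%; inactive = inhibition below 50%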); conditions: HEK293-TLR3 RL24 IRF3 luciferase reporter, at 10 µM, stronger effect = higher value
SMILES,cell count [1],inhibition [1],inhibition of aggregation [2],nuclei count [2] [%],inhibition [3],nuclei count [3] [%],fluorescence slope [4],NADPH fluorescence slope [5],slope [6],inhibition [7],inhibition [8]
O=C(c1ccccc1Br)N1CCN(c2ccccc2)CC1,619,1.2% (inactive),-1.6% (inactive),100,-38.7% (inactive),123,-0.488 (inactive),-0.000203 (inactive),0.00488 (inactive),9.32% (inactive),14.8% (inactive)
CCc1[nH]nc2c1C1(CCN(C(=O)OCc3ccccc3)CC1)C(C#N)=C(N)O2,823,0.6% (inactive),12.7% (inactive),114,-28.9% (inactive),124,-0.494 (inactive),-4.5e-05 (inactive),0.00458 (inactive),17.6% (inactive),13.6% (inactive)
O=C(NCc1ccc2c(c1)OCO2)c1cccc2c1C(=O)N(C1CCCCC1)C2,570,-5% (inactive),-12.5% (inactive),108,3.2% (inactive),115,-0.615 (inactive),-1.7e-05 (inactive),0.00632 (inactive),8.65% (inactive),15.3% (inactive)
O=C(COC(=O)C1CC1)c1c[nH]c2ccccc12,468,4.3% (inactive),3% (inactive),114,-24.9% (inactive),103,-0.587 (inactive),-2.6e-05 (inactive),0.00646 (inactive),-49.1% (inactive),-96.8% (inactive)
CCn1cc(C2=NCC(C)O2)c2ccccc21 (stereo not drawn),487,5% (inactive),-14% (inactive),83.2,-128% (inactive),102,-0.595 (inactive),-9.7e-06 (inactive),0.00619 (inactive),12.7% (inactive),25.5% (inactive)
Cc1cccc(-c2nc(CN3CCCC(C(=O)NC4CCCC4)C3)c(C)o2)c1 (stereo not drawn),333,-0.4% (inactive),-3.8% (inactive),111,-15.2% (inactive),103,-0.514 (inactive),-5.9e-06 (inactive),0.00415 (inactive),20.6% (inactive),16.3% (inactive)
Cc1cc(C)n(-c2nc3c(c(=O)n(Cc4ccc(Cl)c(Cl)c4)c(=O)n3C)n2C)n1,404,-1.4% (inactive),1.2% (inactive),105,-8.9% (inactive),115,-0.6 (inactive),-1.8e-05 (inactive),0.00595 (inactive),4.56% (inactive),21.6% (inactive)
COC(=O)[C@@H](NC(=O)NCc1ccccc1Cl)C(C)C,732,8.4% (inactive),-23.1% (inactive),100,15.5% (inactive),109,-0.469 (inactive),-2.9e-05 (inactive),0.00402 (inactive),4.11% (inactive),32.6% (inactive)
Cn1cccc1Cc1nnc(SCC(=O)Nc2ccc(F)cc2)n1-c1ccc(F)cc1,843,1.4% (inactive),-2.2% (inactive),95.4,-45.2% (inactive),116,-0.592 (inactive),-1.8e-05 (inactive),0.00531 (inactive),10.5% (inactive),27.7% (inactive)
COc1ccc(NC(=O)CSc2nnc(-c3ccccc3C)n2C)cc1,661,1.6% (inactive),3.2% (inactive),121,81.4% (active),111,-0.422 (inactive),-3.9e-05 (inactive),0.0036 (inactive),5.44% (inactive),28.1% (inactive)
COc1ccc(-c2nc3c(n2O)CCC/C3=N\O)cc1,319,-8% (inactive),0.2% (inactive),98.1,-2.4% (inactive),113,-0.413 (inactive),-7.6e-05 (inactive),0.00746 (inactive),-16.5% (inactive),-26.8% (inactive)
N#CC1=C(SCC(=O)NC2CCCCC2)NC(=O)CC1c1ccco1 (stereo not drawn),709,-7.8% (inactive),-1.4% (inactive),62,-10.6% (inactive),102,-0.525 (inactive),-5.1e-05 (inactive),0.00537 (inactive),10.9% (inactive),14% (inactive)
Cc1cc(C)n2nc(SCc3cc(=O)n4ccccc4n3)nc2n1,536,-16.3% (inactive),13% (inactive),66.3,-75.8% (inactive),112,-0.29 (inactive),-4.7e-06 (inactive),0.00424 (inactive),5.17% (inactive),14.4% (inactive)
CC(C)Cn1c(=O)c(C(=O)Nc2ccccc2S(N)(=O)=O)c(O)c2ccccc21,740,-1% (inactive),-9.5% (inactive),99.4,60.6% (active),92.3,-0.393 (inactive),-3.1e-05 (inactive),0.00741 (inactive),-1.36% (inactive),-18.4% (inactive)
COc1ccc(CN(C(=O)c2oc3ccccc3c2C)C2CCS(=O)(=O)C2)cc1 (stereo not drawn),592,1.7% (inactive),7.1% (inactive),87.3,-5.9% (inactive),102,-0.444 (inactive),2.9e-05 (inactive),0.00692 (inactive),-2.17% (inactive),8.82% (inactive)
c1ccc(-c2noc(C3CCCCC3)n2)nc1,665,-44.9% (inactive),-13.4% (inactive),97.5,-29.2% (inactive),110,-0.52 (inactive),-2.4e-05 (inactive),0.00485 (inactive),-1.58% (inactive),-68.3% (inactive)
CCOC(=O)c1ccc(N2C(=O)CC(N(C)CCc3ccc(OC)c(OC)c3)C2=O)cc1 (stereo not drawn),451,-7.1% (inactive),2.9% (inactive),94.2,-20.7% (inactive),117,-0.431 (inactive),3.6e-05 (inactive),0.00246 (inactive),-7.6% (inactive),25.6% (inactive)
CC1CCCC(C)N1C(=O)COC(=O)c1ccc[nH]c1=O (stereo not drawn),476,0% (inactive),3.4% (inactive),98.4,25.2% (inactive),113,-0.326 (inactive),-7.3e-06 (inactive),0.00649 (inactive),16.7% (inactive),31.4% (inactive)
COc1ccc(CC(=O)NCc2nnc(SCC(=O)Nc3nccs3)n2-c2ccccc2)cc1,640,5.8% (inactive),17.6% (inactive),98.3,-36.8% (inactive),122,-0.558 (inactive),-2.9e-05 (inactive),0.00708 (inactive),12% (inactive),33.9% (inactive)
c1ccc(-c2cc(N3CCCCC3)ncn2)cc1,327,0.7% (inactive),-3.9% (inactive),101,-109% (inactive),112,-0.485 (inactive),-4.6e-05 (inactive),0.00423 (inactive),-37.6% (inactive),-113% (inactive)
COc1ccc(S(=O)(=O)Nc2ccccc2OC)cc1C,471,-3.3% (inactive),0.3% (inactive),96.5,-26.6% (inactive),110,-0.459 (inactive),1.9e-05 (inactive),0.00608 (inactive),16.7% (inactive),27.5% (inactive)
CC1NC2(C(=O)N(Cc3ccccc3)c3ccccc32)C2C(=O)N(c3ccccc3)C(=O)C12 (stereo not drawn),643,-5.3% (inactive),2.9% (inactive),113,-33.8% (inactive),109,-0.567 (inactive),-5.5e-05 (inactive),0.0066 (inactive),4.63% (inactive),26% (inactive)
Cc1c(C(=O)Nc2ccncc2)oc2c1C(=O)CC(C)(C)C2,254,9.6% (inactive),18.9% (inactive),85.4,-44.5% (inactive),97.2,-0.408 (inactive),-2.8e-05 (inactive),0.00527 (inactive),7.94% (inactive),-3.33% (inactive)
Nc1nnc(C(=O)c2ccccc2N)s1,384,-5.3% (inactive),-21% (inactive),99.9,-41.8% (inactive),106,-0.438 (inactive),-0.000136 (inactive),0.00502 (inactive),-1.19% (inactive),-4.86% (inactive)
Cc1cc(C)n(-c2nc3c(c(=O)[nH]c(=O)n3C)n2Cc2ccc(F)cc2)n1,402,1.3% (inactive),-21.6% (inactive),94.4,-7.5% (inactive),102,-0.324 (inactive),-3.8e-05 (inactive),0.00739 (inactive),13% (inactive),13.7% (inactive)
O=C(CN1CCN(c2cccc(Cl)c2)CC1)N1CCCC1,330,-8.7% (inactive),19.2% (inactive),73,-69% (inactive),87.6,-0.581 (inactive),-1.8e-05 (inactive),0.00658 (inactive),-11.1% (inactive),-35.4% (inactive)
O=C(CCN1CCc2ccccc2C1)Nc1ccc2c(c1)OCO2,413,2.9% (inactive),14.5% (inactive),96.1,-84.4% (inactive),110,-0.542 (inactive),-1.3e-05 (inactive),0.00425 (inactive),6.95% (inactive),14.1% (inactive)
O=C(Cc1cccs1)NCc1ccc(F)cc1,458,2.4% (inactive),10.1% (inactive),107,56.1% (active),93.3,-0.408 (inactive),-3.6e-06 (inactive),0.00459 (inactive),-18.8% (inactive),-36.3% (inactive)
